Experiment in all cases: Euclidean distance of Cell Painting phenotypic profile (signed KS, 77 features) to DMSO centroid (dimensionless distance); 5 or 10 uM (library dependent); higher = stronger phenotypic change vs DMSO (phenoactivity)
Settings in all cases: 48 h

The test system of one assay is 786-O. The essentials: (§1)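 Harmony extracted 77 features from 20X confocal images (9 fields/well) of stained cells, scoring each as a signed Kolmogorov-Smirnov statistic against same-plate vehicle wells. The cells, five cancer lines and a healthy fibroblast line, had received library compounds for 48 h at 10 or 5 uM depending on library, with 0.1% DMSO final. Phenoactivity is the Euclidean distance from each plate-position-corrected, correlation-weighted, top-dose replicate-averaged profile to the median vehicle profile.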

For a further assay, the system named is A549. Summed up:
as §1

A further assay deals with DU145. The essentials: as §1
Another assay deals with FB. Summed up:
as §1

Another assay deals with HEPG2. The essentials: as §1
The subject of the next assay is OVCAR4. The essentials:
as §1

Molecules are shown by their SMILES. Structures can show the parent of a compound that is named as a salt.

With `CCCN1C[C@H](C)[C@@H](O)[C@](C)(O)[C@@H](CC)OC(=O)[C@H](C)[C@@H](O[C@H]2C[C@@](C)(OC)[C@@H](O)[C@H](C)O2)[C@H](C)[C@@H](O[C@@H]2O[C@H](C)C[C@H](N(C)C)[C@H]2O)[C@](C)(O)C[C@H]1C` [Gamithromycin], the Euclidean distance amounted to 1.26 in the assay on 786-O; 1.03 in the assay on A549; 1.98 with DU145; 1.12 with FB; 1.08 with HEPG2; 1.05 in the assay with OVCAR4.
`CC(C)CC(=O)Nc1cncc(-c2ccc3[nH]nc(-c4nc5cncc(-c6cccc(F)c6)c5[nH]4)c3c2)c1`: the Euclidean distance came out at 5.07 in the assay with 786-O; 2.79 in the assay with A549; 4.73 in the assay on DU145; 4.58 in the assay with FB; 4.73 with HEPG2; 3.42 in the assay with OVCAR4.
For `COc1ccc(C(=O)CC(=O)c2ccc(C(C)(C)C)cc2)cc1` [Avobenzone], the Euclidean distance in the assay on 786-O stood at 1.41; in the assay with A549, 0.547; in the assay with DU145 it was 0.714; in the assay with FB it was 1.02; in the assay with HEPG2, 0.762; in the assay with OVCAR4, 0.989.
For `Cn1ncc(Cl)c1-c1cc(C(=O)N[C@H](CN)Cc2ccc(F)c(F)c2)oc1Cl`, the Euclidean distance in the assay on 786-O was found to be 3.04; in the assay with A549, 2.27; with DU145, 3.3; with FB, 3.69; in the assay on HEPG2 it was 2.27; with OVCAR4, 2.44.
`COc1ccc(C2C(=O)c3ccccc3C2=O)cc1` [Anisindione]: the Euclidean distance was 0.89 in the assay on 786-O; 0.546 in the assay with A549; 1.76 with DU145; 1.61 with FB; 0.828 with HEPG2; 0.667 with OVCAR4.
`C[C@@H](NC(=O)c1ncnc(N)c1Cl)c1ncc(C(=O)Nc2cc(C(F)(F)F)c(Cl)cn2)s1`: the Euclidean distance was determined as 1.57 in the assay with 786-O; 2.12 in the assay with A549; 1.59 with DU145; 1.41 in the assay with FB; 0.931 in the assay with HEPG2; 1.52 in the assay on OVCAR4.
Consider `CCN1C[C@H](C)n2c(c(O)c3c(=O)n(Cc4ccc(F)c(Cl)c4)nc(C(=O)NC)c32)C1=O`, for which the Euclidean distance with 786-O worked out at 1.08; in the assay on A549, 0.61; with DU145 it was 1.05; with FB it was 0.927; in the assay with HEPG2, 0.645; in the assay with OVCAR4, 1.
Take `N#Cc1c(O)c2c(-c3ccc(-c4ccccc4O)cc3)csc2[nH]c1=O`: the Euclidean distance with 786-O was found to be 1.12; in the assay with A549 it was 1.26; with DU145, 0.976; with FB, 0.818; in the assay on HEPG2, 0.746; in the assay with OVCAR4, 1.78.
`CN(CCOc1ccc(CC2SC(=O)NC2=O)cc1)c1ccccn1` (centres undefined) [Rosiglitazone HCl]: the Euclidean distance in the assay on 786-O came out at 1.13; with A549, 1.65; with DU145 it was 1.31; with FB, 1.07; in the assay with HEPG2, 2.06; in the assay on OVCAR4, 1.27.
In the case of `C[C@H]1O[C@@H](O[C@H]2CC[C@@]3(C)[C@@H](CC[C@]4(C)[C@@H]3C=C[C@]35OC[C@@]6(CCC(C)(C)C[C@H]63)[C@H](O)C[C@]54C)[C@]2(C)CO)[C@H](O)[C@@H](O[C@@H]2O[C@H](CO)[C@@H](O)[C@H](O)[C@H]2O)[C@H]1O` [Saikosaponin D], the Euclidean distance with 786-O turned out to be 2.45; with A549, 2.4; with DU145, 5.79; in the assay with FB it was 1.95; in the assay on HEPG2, 4.11; with OVCAR4, 2.92.
On to `C[C@]12C[C@H](O)[C@H]3[C@@H](CCC4=CC(=O)CC[C@@]43C)[C@@H]1CC[C@@H]2C(=O)CO` [Corticosterone], for which the Euclidean distance in the assay with 786-O was determined as 1; in the assay on A549, 1.47; in the assay on DU145 it was 1.47; with FB, 1.15; in the assay with HEPG2, 0.619; in the assay with OVCAR4, 1.04.
With `Cn1c(=O)c2c(ncn2CC2OCCO2)n(C)c1=O` [Doxofylline], the Euclidean distance in the assay on 786-O stood at 1.15; in the assay with A549, 0.81; in the assay on DU145 it was 0.772; in the assay with FB, 0.965; in the assay with HEPG2, 0.408; in the assay on OVCAR4 it was 1.15.
In the case of `CC(C)(CCCCCC(O)CCCCCC(C)(C)C(=O)O)C(=O)O`, the Euclidean distance turned out to be 0.76 in the assay with 786-O; 0.809 with A549; 0.925 in the assay on DU145; 0.851 in the assay on FB; 0.375 in the assay with HEPG2; 1.06 with OVCAR4.
Regarding `CC(=O)Nc1ccc(NC(=S)NC(=O)c2ccc(C(C)(C)C)cc2)cc1` [Tenovin-1], the Euclidean distance with 786-O was 2.16; in the assay with A549 it was 1.83; in the assay on DU145, 0.772; in the assay with FB, 0.753; with HEPG2 it was 1.08; with OVCAR4 it was 1.03.
